Gli-Sufu block: Gli-Sufu pathway antagonists, primary screen, luciferase luminescence, Sufu-KO-LIGHT cells, uHTS; actives 0.74% (n = 340,000); inhibition, % at 5 µM; AID 588413, 2011; Sufu-KO-LIGHT fibroblasts, Gli luciferase reporter luminescence;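 active = inhibition above about 55%, limit read from the data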;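 note: 0% = DMSO-treated cells and 100% = wells with medium but no cells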
SRC3 inh: SRC3 coactivator transcriptional activity inhibitors, primary screen, cell-based, luminescence; Nuclear receptor coactivator 3 (Homo sapiens), Q9Y6Q9; HEK293 GAL4-SRC3 luciferase reporter; inhibition, % at 3.6 µM; actives 0.17% (n = 360,000);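 active = inhibition above a per-campaign cutoff, the mean of all compounds plus 3 SD, cut at about 60% in these data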;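 note: 0% = DMSO-treated cells and 100% = gossypol-treated cells at 36 µM; higher means less SRC3-driven luciferase light from the GAL4 reporter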
COUP-TFII inh: NR2F2 transcriptional activity inhibitors, primary screen, cell-based, luciferase reporter, HEK293T, luminescence. HEK293T NGFI-A luciferase reporter. inhibition, % at 8.6 µM. actives 0.7% (n = 370,000). AID 686940, 2013;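 active = inhibition above a per-plate cutoff, mean inhibition of test wells between control levels plus 3 SD, cut at about 38% in these data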;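 note: cells cotransfected with COUP-TFII expression vector driving the NGFI-A reporter; 0% = median of COUP-TF2 test wells and 100% = reporter-only cells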
LRH-1 inv ag: LRH-1 (NR5A2) inverse agonists, primary screen, cell-based, luminescence, HEK293T, StAR-luciferase reporter; Nuclear receptor subfamily 5 group A member 2 (Homo sapiens), O00482; LRH-1 transfected, 24 h; inhibition, % at 3.6 µM; actives 0.13% (n = 360,000);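 active = inhibition above the mean inhibition of all tested compounds plus 3 SD, cut at about 73% in these data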;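 note: 0% = DMSO wells and 100% = reporter-only cells lacking LRH-1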
Target sequence (O00482 whole entry, looked up): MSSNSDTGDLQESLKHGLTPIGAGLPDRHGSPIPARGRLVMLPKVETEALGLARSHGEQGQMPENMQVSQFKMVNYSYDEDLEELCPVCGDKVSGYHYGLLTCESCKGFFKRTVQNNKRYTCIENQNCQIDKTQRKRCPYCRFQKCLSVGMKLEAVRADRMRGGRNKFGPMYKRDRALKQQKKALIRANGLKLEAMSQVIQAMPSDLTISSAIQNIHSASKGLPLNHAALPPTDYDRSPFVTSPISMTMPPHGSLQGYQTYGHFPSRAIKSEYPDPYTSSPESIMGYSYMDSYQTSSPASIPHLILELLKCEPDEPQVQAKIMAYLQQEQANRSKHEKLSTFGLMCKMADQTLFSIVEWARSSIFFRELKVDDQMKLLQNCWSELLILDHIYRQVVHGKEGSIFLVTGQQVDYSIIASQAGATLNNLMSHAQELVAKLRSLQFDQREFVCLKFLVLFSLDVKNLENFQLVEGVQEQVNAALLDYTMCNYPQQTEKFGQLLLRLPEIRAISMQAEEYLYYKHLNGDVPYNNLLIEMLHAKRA
NCOA2 inhibitor: inhibition of GAL4-SRC2 driven luciferase reporter, primary screen, SRC2 inhibitor project, cell-based, luminescence. inhibition, % at 9 µM. HEK293 GAL4-SRC2 luciferase reporter. Nuclear receptor coactivator 2 (Homo sapiens), Q15596. actives 0.17% (n = 370,000). AID 651957, 2012;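 active = inhibition above the mean inhibition of all tested compounds plus 3 SD, set per campaign, cut at about 52% in these data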;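 note: 0% = DMSO treated cells and 100% = cells given Gossypol at 36 µM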
NCOA1 inh: SRC1 coactivator transcriptional activity inhibitors, primary screen, cell-based, luminescence | actives 0.12% (n = 360,000) | inhibition, % at 3.6 µM | HEK293 GAL4-SRC1 luciferase reporter | AID 588354, 2011 | Nuclear receptor coactivator 1 (Homo sapiens), Q15788;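 active = inhibition above the campaign mean plus 3 SD, with each screening campaign given its own cutoff, cut at about 60% in these data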;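 note: 0% = DMSO treated cells and 100% = gossypol at 36 µM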
Gal4-VP16 ctr: Gal4-VP16 luciferase reporter inhibitors, counter-screen for COUP-TFII antagonist project, cell-based, luminescence, HEK293; AID 687007, 2013; actives 25% (n = 2,500); inhibition, % at 8.5 µM; shares compounds with COUP-TFII inh; in the data active = inhibition above about 13%
COUP-TFII conf: NR2F2 transcriptional activity inhibitors, confirmation, cell-based, luciferase reporter, HEK293, triplicate; shares compounds with COUP-TFII inh; HEK293 NGFI-A luciferase reporter, luminescence; inhibition, % at 8.5 µM; actives 45% (n = 2,500); AID 687008, 2013;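 active = mean inhibition over three repeats above a set limit taken from the earlier primary screen, cut at about 38% in these data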;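 note: 100% = cells given the luciferase reporter alone without the COUP-TF2 vector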
Active calls of the source: *; . = no result shown; ! = a repeat was not active. Rows were chosen to be rich in hits. Some 1.2% of all compounds tested hit in one or more screens of this group.

SMILES	Gli-Sufu block	SRC3 inh	COUP-TFII inh	LRH-1 inv ag	NCOA2 inhibitor	NCOA1 inh	Gal4-VP16 ctr	COUP-TFII conf
COC(=O)[C@H]1C[C@@]2(n3ccc4ccccc43)c3ccccc3N(S(=O)(=O)c3ccccc3)[C@H]2N1	.	.	8	.	5	.	.	.
O=C(C1CCCN(S(=O)(=O)c2ccccc2[N+](=O)[O-])C1)N1CCN(Cc2ccccc2)CC1 (stereo not drawn)	.	.	14	.	19	.	.	.
CCC[C@H](/C=C/C(=O)OC(C)(C)C)Sc1ccc(N)cc1	.	.	11	.	-13	.	.	.
CCOc1ccc(CCNC(=O)c2cc3sccc3n2Cc2cccc(C)c2)cc1OCC	.	.	21	.	.	.	.	.
CC[C@@H](CCCc1ccccc1OC)CCS(=O)(=O)C(C)(C)C	.	.	2	.	-30	.	.	.
C[N+](C)(C)CCC(=O)N1C/C(=C/c2ccccc2)C(=O)/C(=C\c2ccccc2)C1	-29	16	72*	-8	6	-15	22*	29
C=CCN1C(=O)c2n[nH]c(COC)c2C1c1ccc(C)cc1 (stereo not drawn)	.	.	8	.	18	.	.	.
O=C(CSc1nnc(-c2ccccn2)n1-c1ccccc1)c1ccc2c(c1)OCO2	.	.	3	.	0	.	.	.
CCN(CC)S(=O)(=O)c1ccc(NC(=O)c2ccc(N(C)S(C)(=O)=O)cc2)cc1	5	27	68*	36	22	8	3	53*
O=C(N[C@H](C(=O)N1CCC[C@H]1C(=O)NC1CCCC1)C1CCCCC1)c1ccccn1	.	.	-21	.	-4	.	.	.
O=C(Nc1ccc(-c2nc3ccccc3o2)c(O)c1)c1cc(-n2cnnc2)ccc1Cl	11	21	44*	21	27	18	-8	17
Cc1cccc(OCC(=O)Nc2ccc3c(c2)nc(CCN2CCN(c4ccccn4)CC2)n3C)c1	53	9	52*	17	30	5	2	36
S=C(NCC1(c2ccccc2)CCCC1)Nc1ccccc1	10	18	42*	14	12	-7	4	8
Cc1cccc(CCNC(=O)CSc2nc3c([nH]2)c(=O)n(C)c(=O)n3C)c1	.	.	-9	.	-11	.	.	.
CCN1/C(=C/c2ccc3cc(C)cc(C)c3[n+]2CC)Sc2cc(C)ccc21	90*	44	66*	67	-47	24	23*	69*
Cc1ccc(NC(=O)c2cc3c(s2)CCCC3)cc1S(=O)(=O)Nc1ccccc1Cl	21	15	40*	23	4	19	1	23
OC[C@@H]1CN(Cc2ccc(-c3ccccc3)cc2)C[C@H](n2cnc3c(NCc4ccncc4)ncnc32)O1	.	8	59*	3	26	25	-4	39*
Cn1c(Cc2cccs2)nnc1SCC(=O)Nc1ccc2cn[nH]c2c1	.	.	42*	.	11	.	-13	5
COc1ccc(NC(=O)C2CCN(S(=O)(=O)c3ccc(N4CCCC4=O)cc3)CC2)c(OC)c1	39	7	3	9	15	15	.	.
CCOC(=O)N1CCC(NC(=O)C2CCCN(Cc3nc(-c4cccc(C)c4)oc3C)C2)CC1 (stereo not drawn)	48	31	42*	3	8	14	-5	26
Cc1ccc(-c2nc(CS(=O)CC(=O)NCCCN3CCN(Cc4ccccc4)CC3)c(C)o2)cc1 (stereo not drawn)	30	47	41*	19	-16	8	-6	21
CCCCN1CC(COCc2ccccc2)Oc2cccc(Oc3ccc(F)cc3OC)c2S1(=O)=O (stereo not drawn)	.	.	8	.	25	.	.	.
COc1cc(C2CC=C(C(=O)O)C(c3ccccc3F)N2S(=O)(=O)c2ccc(C)cc2)cc(OC)c1OC (stereo not drawn)	.	.	6	.	10	.	.	.
Cc1ccc(NC(=S)N2CCN(Cc3ccc4c(c3)OCO4)CC2)c(C)c1	3	13	5	11	-2	-2	.	.
COc1ccc(CCNc2ccc(N3C(=O)CC(C)C3=O)cc2[N+](=O)[O-])cc1OC (stereo not drawn)	-29	21	55*	36	29	8	-5	24
SMILES	Gli-Sufu block	SRC3 inh	COUP-TFII inh	LRH-1 inv ag	NCOA2 inhibitor	NCOA1 inh	Gal4-VP16 ctr	COUP-TFII conf
Cc1cc(C)c(CN2CCN(C(=O)Cn3cnc4c(OCc5ccccc5)ncnc43)CC2)c(C)c1	46	25	63*	32	22	26	-5	64*
Cc1cccc(OCC(=O)Nc2ccncc2)c1C	-11	-10	39*	46	11	3	-8	32
CCOC(=O)CN1CCCc2nc(C)c(C)cc21	.	.	3	.	3	.	.	.
Cc1ccc2c(c1)N(CCC(=O)NCc1cccnc1)C(=O)CO2	3	6	20	-3	-8	-5	.	.
O=C(Nc1ccc(N2CCN(C(=O)c3ccco3)CC2)c(Cl)c1)c1cc2ccccc2o1	7	32	63*	14	45	36	5	51*
Cc1ccc(-c2nn3c(C)nnc3s2)cc1NC(=O)c1ccc(-c2cccc(Cl)c2)o1	23	6	56*!	-34	-33	2	-6	-4
Cc1ccc(NS(=O)(=O)c2ccc(-c3cnc(C4CC4)o3)cc2)c(C)c1	21	17	-35	23	29	-14	.	.
CCOc1ccc(-c2cc(CCCC(=O)Nc3cc(OC)ccc3OC)no2)cc1	13	15	67*	17	73*	4	38*	32
COc1ccc2cc3[n+](cc2c1OC)CCc1cc2c(cc1-3)OCO2	61*	-26	53*	34	-3	10	14*!	54*!
CN1CCN(c2ccc(-c3ccc4ccccc4n3)cc2)CC1	88*	80*	90*	74*	76*	79*	52*	90*
COc1cccc(C(C)(O)c2nc(-c3ccc(S(C)(=O)=O)cc3)cs2)c1 (stereo not drawn)	.	13	40*	43	9	10	3	5
COC(=O)C1=C(C)N(Cc2ccccc2C(F)(F)F)C(=NCc2cc(OC)c(OC)c(OC)c2)NC1c1ccccc1 (stereo not drawn)	.	.	-9	.	4	.	.	.

Screening data as filed in PubChem BioAssay.
